Experimental data published in the OligoGym collection.

target: KRTAP5-8; test: pooled miR-30 sensor sort-seq; sequence = guide strand; settings: shRNA
Further: reference of the scale not given here.

Sequence | sensor-assay potency score (higher = more potent)
AGCAGCTAGAGCCACATCCCCC | -1.72
TGCAGGGCTTACAACAGCTGGA | -1.15
TGAGGAGCAACAGCAGGGCTTA | -1.48

target: KRTAP5-9; test: as above; settings: shRNA

Sequence | sensor-assay potency score (higher = more potent)
TCACAGCCTCCACAGCTGGAGC | -1.62
CACACAGGGACACAGCATCTGG | -1.57
AGCTAGAGCAGGAACAGGCTGG | -1.04
TGAGGATGAGCAGCAGGGCTTG | -1.74
TAGAGCAGGAACAGGCTGGAAC | -1.08
TAGACGGGTGCACAGCAGCTGG | -1.34
TAGGGCTTGCAGCAGCTGCACT | -1.29
TTGCAGCAGTAGACGGGTGCAC | -0.372
AGTCACAGCCTCCACAGCTGGA | -1.85
TGGAACACAGCAGCACACGGGC | -1.32
TGAAGAGCAACAGCAGGGCTTG | -0.909
TTGCCACAGCTAGAGCAGGAAC | -1.67

target: KRTAP6-3; test: as above; settings: shRNA

Sequence | sensor-assay potency score (higher = more potent)
ATTGTAGTTTCTGTAGTAGCTG | -0.231
TCTGTAGTAGCTGCCACACATG | -1.43
TGTAGTTTCTGTAGTAGCTGCC | 0.749
TTCTGTAGTAGCTGCCACACAT | -0.0154
TAGTTTCTGTAGTAGCTGCCAC | -0.443
TTTCTGTAGTAGCTGCCACACA | -1.22
TAGCCACAGCCACAGAAGGAGC | -1.94
ACAGCCATAGCCACAGTCCAGG | -1.73
TAGTAGCTGCCACACATGGTGT | -1.17
TCTGTAGCCACAGCCACAGAAG | -1.55
ATAGCCATGGCCACCATTGTAG | -1.31
TTGTAGTTTCTGTAGTAGCTGC | -0.198

target: KRTAP8-1; test: as above; settings: shRNA

Sequence | sensor-assay potency score (higher = more potent)
ATCCTGGGAAGACAGCCCCGGG | -1.89
TGCTGCCATAGCCACAGCCAAC | -2.12
TTGGAAAGCAGTGTCTCTGAGG | -0.482
TGTAGCCATAGCCGAAGCCATA | -1.87
AGCCGTTGTAGCCATAGCCGAA | -1.46
TAGCCGAAAGCCCCACAGCCGT | -1.72
TGCCCCAGTAGCATCCTGGGAA | -0.828
TAGGTGCTGCCATAGCCACAGC | -1.53
TAGCATCCTGGGAAGACAGCCC | -0.588
TTGTAGCCATAGCCGAAGCCAT | -1.41
TATATCCCAGCGGGTAGCCATA | -1.94
ACAGCCAACGCTATATCCCAGC | -1.47
